A selection: hits, their analogues and other compounds. The true share with any hit is near 2.4%.
PfM18AAP inh-1 – PfM18AAP inhibitors, malaria aminopeptidase, primary screen, biochemical, QFRET, recombinant enzyme | M18 aspartyl aminopeptidase (Plasmodium falciparum 3D7) | H-Glu-NHMec fluorogenic cleavage | inhibition, % at 7.35 µM | 1.2% of 290,000 active | AID 1822, 2009;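 active = inhibition above the campaign mean inhibition over all tested compounds plus 3 SD, cut at about 28% in these data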;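 note: 0% = plate median of test compound wells and 100% = 2 mM ZnCl2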
PABP FP inh – PABP poly(A) RNA binding inhibitors, primary screen, biochemical, fluorescence polarization, uHTS | Polyadenylate-binding protein 1 (Homo sapiens), P11940 | inhibition, % at 35 µM | 1% of 290,000 active | AID 2014, 2009;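 note: calls also rest on retests at 20 µM and on dose response follow-up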
MLLE-PAM2 inh – inhibitors of PABP1 MLLE–PAM2 peptide binding, primary screen, biochemical, fluorescence polarization, FITC-PAM2, GST-MLLE; Polyadenylate-binding protein 1 (Homo sapiens), P11940; inhibition, % at 20 µM; 0.36% of 360,000 active; AID 588489, 2011; in the data active = inhibition above about 35%, passing the limit was not always enough;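 note: plate controls were DMSO wells with GST-MLLE for no effect and wells lacking GST-MLLE protein for full effect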
eIF4E 4G PPI – eIF4E–eIF4G protein interaction inhibitors, primary screen, biochemical, uHTS, TR-FRET, eIF4GI fragment. AID 782, 2007. TR-FRET eIF4E-eIF4GI(517-606) binding, 2 h. inhibition, % at 21.7 µM. 0.37% of 220,000 active;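 active = inhibition above about 30%, limit read from the data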;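 note: 0% = full FRET control wells and 100% = background wells lacking eIF4GI fragment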
PERK inh – block of dimerizer-induced PERK translation repression, primary screen, PERK inhibitor project, CHO PERK-DD cells, SEAP luminescence, HTS; Eukaryotic translation initiation factor 2-alpha kinase 3 (Homo sapiens), Q9NZJ5; CHO PERK-DD fusion, SEAP luminescence translation reporter; inhibition, % at 5.6 µM; 0.17% of 220,000 active; AID 1416, 2008;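 active = inhibition above the mean inhibition of all tested compounds plus 3 SD, set separately per screening campaign, cut at about 2.9% in these data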;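 note: PERK kinase domain activated by AP20187 dimerizer at 100 nM; 0% = DMSO with dimerizer and 100% = rapamycin at 8.4 µM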
Target sequence (Q9NZJ5 whole entry, looked up, the tested form may be a part): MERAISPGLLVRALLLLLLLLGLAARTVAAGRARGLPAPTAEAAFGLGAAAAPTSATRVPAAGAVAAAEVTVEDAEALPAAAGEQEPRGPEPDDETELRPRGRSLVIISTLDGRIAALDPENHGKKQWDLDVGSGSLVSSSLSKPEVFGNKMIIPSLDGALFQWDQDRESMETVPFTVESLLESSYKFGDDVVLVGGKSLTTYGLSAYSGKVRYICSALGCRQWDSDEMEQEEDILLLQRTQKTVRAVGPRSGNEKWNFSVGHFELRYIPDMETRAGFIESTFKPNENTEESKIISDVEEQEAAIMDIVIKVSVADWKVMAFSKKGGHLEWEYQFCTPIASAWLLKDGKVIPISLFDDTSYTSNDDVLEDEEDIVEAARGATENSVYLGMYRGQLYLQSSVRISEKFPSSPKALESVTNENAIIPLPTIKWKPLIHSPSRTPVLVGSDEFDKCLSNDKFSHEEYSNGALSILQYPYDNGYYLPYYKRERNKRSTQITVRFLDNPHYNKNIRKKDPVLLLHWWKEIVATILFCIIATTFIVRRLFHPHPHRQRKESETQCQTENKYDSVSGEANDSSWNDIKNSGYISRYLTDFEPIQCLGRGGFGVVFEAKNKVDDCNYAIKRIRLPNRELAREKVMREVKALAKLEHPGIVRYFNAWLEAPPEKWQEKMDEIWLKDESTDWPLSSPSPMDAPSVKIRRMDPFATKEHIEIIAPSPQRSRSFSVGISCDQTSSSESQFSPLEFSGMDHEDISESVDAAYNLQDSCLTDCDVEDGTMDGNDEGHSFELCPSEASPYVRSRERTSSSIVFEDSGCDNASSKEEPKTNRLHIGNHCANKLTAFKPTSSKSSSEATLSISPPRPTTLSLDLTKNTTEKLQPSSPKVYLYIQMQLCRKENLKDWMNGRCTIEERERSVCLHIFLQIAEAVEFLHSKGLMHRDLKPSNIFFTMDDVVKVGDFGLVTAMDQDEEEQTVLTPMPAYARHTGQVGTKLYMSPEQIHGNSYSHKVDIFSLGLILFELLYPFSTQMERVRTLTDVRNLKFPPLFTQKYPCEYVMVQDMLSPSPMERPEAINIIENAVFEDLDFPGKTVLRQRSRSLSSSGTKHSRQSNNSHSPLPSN
eIF4H inh – human eIF4H binding inhibitors, primary screen, translation initiation inhibitor project, biochemical, uHTS, fluorescence polarization; Eukaryotic translation initiation factor 4H (Homo sapiens), Q15056; eIF4H fluorescence polarization binding assay; 0.94% of 290,000 active; inhibition, % at 35 µM; AID 2012, 2009;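 note: calls also rest on retests at 20 µM and on dose response follow-up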
PfM18AAP inh-2 – PfM18AAP inhibitors, malaria aminopeptidase, confirmation, biochemical, QFRET, recombinant enzyme, triplicate | shares compounds with PfM18AAP inh-1 | H-Glu-NHMec fluorogenic cleavage | inhibition, % at 7.35 µM | 28% of 2,400 active;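 active = mean inhibition over replicate wells above the hit cutoff set for the earlier primary screen, cut at about 29% in these data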;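 note: 0% = median of test compound wells and 100% = 2 mM ZnCl2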
CTSL1 counter – cathepsin L1 inhibitors, retest, confirmation, counter-screen for PFM18AAP inhibitor project, biochemical, QFRET, triplicate | shares compounds with PfM18AAP inh-1 | purified cathepsin L1, Z-Leu-Arg-MCA fluorescence | inhibition, % at 5.96 µM | 2,400 tested, under 10 active;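 active = average inhibition across replicates above the hit cutoff set in the earlier primary screen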;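 note: 0% = median of test compound wells and 100% = Z-Phe-Ala-diazomethylketone 1 µM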
An asterisk follows results filed as active; / = no result given. Unless noted, the rule behind the calls is not given here.

SMILES | PfM18AAP inh-1 | PABP FP inh | MLLE-PAM2 inh | eIF4E 4G PPI | PERK inh | eIF4H inh | PfM18AAP inh-2 | CTSL1 counter
O=C(Oc1ccc(C(=S)N2CCCCC2)cc1)c1ccccc1 | 36.6* | -0.8 | 15.3 | -0.4 | 0.0 | 6.3 | 5.3 | 1.6
O=C(NNc1cccc(Cl)n1)Nc1ccccc1 | 59.4* | 1.3 | 11.7 | -10.2 | 2.4 | -3.3 | 43.3* | 0.4
CC1(C)c2ssc(=S)c2-c2ccccc2N1C(=O)c1ccco1 | -0.4 | -2.1 | 14.8 | -2.4 | 1.9 | 4.1 | / | /
Cc1ccc(S(=O)(=O)NNc2nnc(C)c(=O)[nH]2)cc1 | 73.9* | -12.0 | -10.4 | 2.6 | 1.8 | -4.9 | 39.3* | -5.2
Cc1c(C(=O)Nn2cnnc2)oc2ccccc12 | 81.0* | -2.5 | -4.1 | -0.9 | 0.0 | 6.1 | 75.7* | -2.9
CCOC(=O)c1c(N)sc(C(=O)Nc2ccccc2F)c1C | 37.0* | -8.6 | 12.3 | 1.6 | -0.1 | -4.0 | -34.5 | -0.7
N#CC1=C(N)NC(=S)C(C(N)=O)C1c1ccccc1F (centres undefined) | 46.5* | 7.5 | 46.3* | 2.1 | -0.6 | -0.5 | 29.7* | -3.3
COc1ccc2c(c1)c(CC(=O)Nc1cc(C)ccc1C)c(C)n2C(=O)c1ccc(Cl)cc1 | 6.4 | 9.9 | -38.1 | 4.5 | 0.3 | -3.1 | / | /
O=C(N/N=C/c1ccc(O)c(O)c1)c1cccc(S(=O)(=O)N2CCCCC2)c1 | 56.2* | -18.0 | -2.5 | 3.6 | 0.8 | 5.1 | 50.8* | -0.5
O=C(Nn1cnnc1)c1ccccc1F | 24.7 | 3.5 | 7.7 | / | / | -7.9 | / | /
C/C(=N\Nc1nc2ccccc2c(=O)n1O)c1ccco1 | 38.3* | 24.5 | 6.6 | / | / | 78.7* | 7.1 | -2.1
CN1/C(=C\C(=O)COC(=O)c2ccc(O)c(O)c2)C(C)(C)c2ccccc21 | 45.3* | -6.3 | / | 0.7 | 0.6 | 18.0 | 6.2 | -2.2
NNc1nc(-c2ccccc2Cl)c2cc(Br)ccc2n1 | 32.1* | -0.4 | 5.8 | / | / | -5.9 | -15.0 | 8.0
CCOC(=O)c1ccc(CC(=O)c2ccc(O)c(O)c2O)o1 | 48.4* | 18.4 | 12.9 | 7.5 | 1.2 | 56.7 | -0.2 | -0.2
CCCOc1ccc(/C=c2\sc3ncnn3c2=O)cc1 | 73.1* | -6.2 | 10.2 | 4.9 | -0.4 | -11.5 | 38.9* | 2.9
CC12CC(NC(=O)N1c1cccc(C(=O)Nc3ncn[nH]3)c1)c1ccccc1O2 (centres undefined) | 42.8* | 2.3 | 2.1 | 5.6 | -1.2 | 0.3 | 50.4* | -6.8
CCn1c(SCC(=O)Nc2nc(-c3ccc(C)cc3)cs2)nnc1-c1ccccc1 | -5.0 | 1.5 | -1.7 | -5.3 | 0.4 | 7.4 | / | /
CCOC(=O)NC1(Nc2cccc(Cl)c2)Oc2ccccc2O1 | 51.8* | 14.8 | -1.9 | -0.4 | 1.2 | 29.7 | 63.5* | 1.2
c1ccc(-c2nc(-c3nccc4ccccc34)oc2-c2ccccc2)cc1 | -11.0 | -10.4 | -8.2 | -0.2 | -0.1 | -10.0 | / | /
CC1Cc2ccccc2N1C(=O)CSc1nccc(=O)[nH]1 (centres undefined) | -15.4 | 0.3 | -17.0 | -1.1 | 0.7 | -11.6 | / | /
O=C(NC1CCC(O)CC1)c1ccc(-c2ccc([N+](=O)[O-])cc2)o1 (centres undefined) | 33.4* | -2.2 | -0.8 | 13.5 | 0.0 | 5.3 | -119.7 | 2.9
CCOC(=O)c1oc2cc(O)ccc2c(=O)c1-c1ccccc1OC | 3.7 | -3.9 | 3.6 | 1.9 | 0.1 | 3.3 | / | /
CC(=O)Nc1ccc(NC(=O)c2ccccc2Nc2ccccc2)cc1 | 4.0 | 1.5 | 0.4 | / | / | -21.4 | / | /
COc1ccc(CCNC(=O)C2CC(=O)N(C3CCCCC3)C2)cc1OC (centres undefined) | 2.5 | / | 4.3 | / | / | / | / | /
CCOC(=O)C1=C(NC(=O)c2ccc(Br)o2)Nc2ccccc2N=C1 | -3.0 | 1.7 | 1.7 | -3.9 | 0.2 | -11.9 | / | /
SMILES | PfM18AAP inh-1 | PABP FP inh | MLLE-PAM2 inh | eIF4E 4G PPI | PERK inh | eIF4H inh | PfM18AAP inh-2 | CTSL1 counter
NS(=O)(=O)c1ccc(NC(=S)NC2CCCC2)cc1 | 45.9* | 11.9 | 6.3 | 16.1 | 1.6 | -7.2 | 7.3 | -4.3
Cc1ccccc1CSc1nnc(C)c(=O)n1N | 2.0 | 8.9 | 4.5 | -4.1 | 1.4 | 5.7 | / | /
CC(C)CC(=O)Nc1ccnn1C1CCN(C(=O)c2ccc(F)cc2Cl)CC1 | -9.2 | -1.8 | -7.0 | / | / | -3.5 | / | /
COC(=O)c1cccc(F)c1C(=O)c1cccc2ccccc12 | / | / | 2.1 | / | / | / | / | /
CCC(CC)c1nnc(NC(=O)C2CC(=O)N(CCc3ccc(F)cc3)C2)s1 (centres undefined) | 34.7* | 5.4 | 31.7* | / | / | 2.1 | -41.2 | -3.0
O=C(O)C1Nc2c(Cl)cc(Cl)c(Cl)c2C2C=CCC12 (centres undefined) | 3.9 | / | -21.8 | / | / | / | / | /
Cn1c(-c2ccc(N)cc2)nc2ccccc21 | -6.7 | -6.9 | -2.8 | -4.2 | -0.5 | 0.4 | / | /
CCCCCn1cnc2c(=S)nc(N)[nH]c21 | 41.1* | 6.1 | 28.2 | -4.8 | 0.5 | -7.0 | -18.8 | 5.0
CCCCC(=O)NNC(=S)NC(=O)c1ccc([N+](=O)[O-])cc1 | 38.8* | -15.8 | 28.0 | -4.0 | 0.3 | 50.4 | -24.6 | -1.8
NC(=O)c1c(NC(=O)Cn2nc(C(=O)O)c3ccccc3c2=O)sc2c1CCCC2 | 3.5 | 4.1 | -19.7 | -1.2 | 0.4 | 0.6 | / | /
COC(=O)C1=C(C)N(Cc2ccc3c(c2)OCO3)C(=O)C1 | 33.9* | 25.2 | 5.2 | -2.5 | -0.1 | 5.9 | -54.8 | 2.1
O=C(COC(=O)Cn1cnc2ccccc21)Nc1ccc(OC(F)F)cc1 | / | / | -2.9 | / | / | / | / | /
CCCCn1cnc2c(=S)nc(N)[nH]c21 | 39.7* | 4.3 | 25.4 | -3.2 | -0.5 | -9.1 | -10.2 | -4.6
O=C(CN1C(=O)C2C3C=CC(C4CC34)C2C1=O)Oc1ccccc1 (centres undefined) | 4.4 | -1.2 | 6.7 | 1.7 | 1.7 | 5.9 | / | /
NC(=O)CS(=O)(=O)c1ccc(Cl)cc1 | 40.1* | -1.3 | 7.3 | -0.9 | 0.1 | 10.5 | -55.6 | -2.0
S=C(c1ccc2c(c1)OCO2)N1CCOCC1 | 3.4 | -0.7 | 30.9 | -8.1 | 0.6 | -0.5 | / | /
COc1ccc(N(C(=O)Cn2nnc(-c3ccccc3F)n2)C(C(=O)NCC2CCCO2)c2ccc(Cl)cc2)cc1 (centres undefined) | -4.0 | -6.7 | -5.9 | 0.8 | 1.4 | -11.0 | / | /
O=C(Cc1ncn[nH]1)NCCc1ccccc1 | 32.2* | 21.4 | 2.3 | -2.3 | 1.3 | 0.2 | 40.0* | 1.9

Compound activity deposited in PubChem BioAssay by several laboratories.
